The record followed here is PubChem BioAssay (NCI).

This is part of a sample that, as a whole, favours compounds with a hit. Of some 83,000 tested, about 20% had one in any assay.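 96-well plates, one dose, 48 hours. Percent growth reported; active if below 10.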 A number with no mark means an inactive call. Activity calls are given as the source filed them.

For the experiment, the system named is UO-31 renal. As to the kind of experiment: NCI-60 one-dose screen, 48 h (100 = growth as untreated, 0 = no growth, -100 = all killed). The conditions noted are these: 10 µM unless noted. The method, then:
Growth inhibition of the UO-31 human tumor cell line is measured as a screen for anti-cancer activity. Cells are grown in 96 well plates and exposed to the test compound for 48 hours. Compounds are tested at a single concentration, which is 10^-5 M for most compounds. The reported endpoint is percent growth (GI% or GIPRCNT), where numbers from 0 - 100% represent growth inhibition, and numbers from -100% - 0 represent cell death. For example, a value of 40 represents 60% growth inhibition. A value of 0 means no net growth occurred over the course of the experiment. A value of -40 indicates 40% of cells at the beginning of the experiment died by the end of the experiment. A value of -100 means all cells are dead at the end of the experiment.
NCI-60 Human Tumor Cell Lines Screen was performed using the standard one-dose NCI protocol, which is described in more detail at https://dtp.cancer.gov/discovery_development/nci-60/default.htm.
Compounds with GIPRCNT values below 10 were considered active. Activity score was based on GIPRCNT using the following formula: […]
Score is 0 for GIPRCNT values of 100 or above, 50 for GIPRCNT values of 0, and 100 for GIPRCNT values of -100.
As for `CN(C)CC(=O)c1ccc2cc(Br)c3ccccc3c2c1`, the growth is 36%.

`C=C1C(=O)O[C@H]2[C@H]1CC/C(COC(=O)NCc1cn(C)c3ccccc13)=C\CC[C@@]1(C)O[C@@H]21`: the growth was -88.3% (active).

For `O=C(/C=C/c1ccccc1Br)c1cccc(OCCCCOc2cccc(C(=O)/C=C/c3ccccc3Br)c2)c1`, the growth was 81.3%.

Regarding `COc1cc(Cl)cc(-c2nn(C(=O)NCCN3CCOCC3)cc2-c2ccncc2)c1`, the growth was 56.9%.

Regarding `CC1OC(n2c3ccccc3c3c4c(c5c6ccccc6[nH]c5c32)C(=O)N(CCN2CCOCC2)C4=O)CC(O)C1O` (stereo not given), the growth was 25.5%.

Turning to `COc1ccc(-c2nc(SCCC(C)C)nc(Nc3ccc(C(=O)O)cc3)c2C#N)cc1`, the growth is 67%.

For `CCCCn1cnc2c(SCc3ccc([N+](=O)[O-])cc3)nc(N)nc21`, the growth was 65.2%.

For the molecule `Brc1ccsc1Br`, the growth is 91.3%.

As for `c1ccc2oc(-c3cnc4nonc4n3)cc2c1`, the growth was 63.1%.

Take `CCCCCCCCCCCCCCCC1=NCCN1`: the growth is 64.5%.

Regarding `Cc1ccccc1NC(=O)c1sc2nc3c(cc2c1N)C(=O)CCC3`, the growth was 77.5%.

As for `COc1ccc(C(=O)OC2C(OC3C(O)COC(O[C@H]4C[C@H]5[C@@H]6CC=C7C[C@@H](O)CC[C@]7(C)[C@H]6CC[C@]5(C)[C@H]4[C@H](C)C(=O)CCC(C)C)C3OC(N)=O)OCC(O)C2O)cc1` (stereo not given in full), the growth was -39% (active).

For the molecule `O=C(NO)c1ccc(CNc2cccc3nc(C4CC4)n(-c4ccccc4)c(=O)c23)cc1`, the growth is 3.57% (active).

Regarding `COc1ccc2nc(-c3ccc(-c4noc(-c5ccc(Cl)cc5)n4)cc3)[nH]c2c1`, the growth was 55.8%.

Consider `Cc1nn(-c2ccccc2)c2nc3c(nc12)C1=NCCN1C(c1ccc(Cl)cc1)N3` (stereo not given), for which the growth was 59.2%.

With `COc1cc2ncnc(Nc3ccc(S(=O)(=O)Nc4cc(C)on4)cc3)c2cc1OCCCN1CCN(c2ccc([N+](=O)[O-])cc2)CC1`, the growth is 79.2%.

Consider `COc1ccc2c(c1)N(Cc1ccc(Cl)cc1)CCC2N1CCCC1=O` (stereo not given), for which the growth was 8.64% (active).

Turning to `N=C(N)c1ccc(-c2ccc(-c3ccco3)o2)cc1F`, the growth was -57.2% (active).

As to `CC1=CCC2C1CC=C(C)C(CC[C@H]1[C@@](C)(O)CCC3OC(C)(C)[C@H](OC(=O)c4ccccc4)CC[C@@]31C)C2(C)C` (stereo not given in full), the growth was 80.8%.

Turning to `CCOCCNc1ccc(S(=O)(=O)c2ccc(N)cc2)cc1N`, the growth is 90.8%.

For `Cc1ccc(NC(=O)c2sc3nc4c(cc3c2N)C(=O)CCC4)cc1Cl`, the growth is 111%.

For `CC(=O)O[C@H]1CC[C@]2(C)[C@H]3CC=C4[C@@H]5CC(C)(C)CC[C@]5(C(=O)OCC(COC(=O)C(Cl)Cl)(COC(=O)C(Cl)Cl)NC(=O)C(Cl)Cl)CC[C@@]4(C)[C@]3(C)CC[C@H]2C1(C)C`, the growth was 62.5%.

Take `CCOC(=O)Cc1cc(Br)c(OCc2ccccc2)c(Br)c1`: the growth is 80.5%.

In the case of `COc1ccc(/C(C)=N/NC(=O)c2ccc(S(C)(=O)=O)cc2)cc1OC`, the growth was 91.9%.

Turning to `Cc1ccc(C)c(NC(=O)c2sc3c(=O)[nH]cnc3c2C)c1`, the growth is 74.9%.

For the molecule `COc1cccc(NC(=O)OC(C)C)c1`, the growth was 82.1%.

Take `COc1cccc(/C=N\Nc2ccc([N+](=O)[O-])cn2)c1O`: the growth was 26.9%.

As for `COc1ccc(-c2cc(C(=O)Nc3ccc(Br)cc3)nc3[nH]c(=O)sc23)cc1`, the growth is 28.6%.

For `O=C(c1ccc(OCCN2CCCCC2)cc1)c1c(-c2ccc(O)cc2)sc2cc(O)ccc12`, the growth was 67.1%.

With `CC(=O)Oc1c(Cl)c(Cl)c(Cl)c(Cl)c1Cl`, the growth was 81.6%.

On to `COc1ccc(-c2conc2-n2nc(-c3ccccc3)nc2-c2ccccc2)cc1`, for which the growth was 73.2%.

With `COc1ccc(-c2nc3ccccc3n3cccc23)cc1`, the growth was 45.7%.

Turning to `COc1cnc2c(c1)C(=O)c1c-2n(CCCN2CCNCC2)c(=O)c2cc(Cl)ccc12`, the growth is -59% (active).

For the molecule `Cc1ccc(Nc2cccc3ccccc23)cc1`, the growth is 45.5%.

For the molecule `COc1cccc(-c2nc3sccn3c2-c2ccnc(NCCN3CCCN(C)S3(=O)=O)n2)c1`, the growth is 73.4%.

`CC(C)(C)[Si](C)(C)OC1[C@@H](CNC(N)=O)O[C@@H](n2cnc3c(NC(=O)Nc4ccccc4)ncnc32)[C@H]1O[Si](C)(C)C(C)(C)C` (stereo not given in full): the growth was 40.9%.

As to `C#Cc1cccc(Nc2nc3cc([N+](=O)[O-])ccc3nc2Nc2ccc(O)cc2)c1`, the growth is 14.6%.

For the molecule `O=C(c1ccccc1)C(CCc1ccccn1)CCc1ccccn1`, the growth was 75.1%.

Turning to `COc1cc(C2CC(c3ccccc3)=NN2C=O)ccc1Oc1ccnc2cc(Cl)ccc12` (stereo not given), the growth is 47.2%.

For `CCOC(=O)c1cc(N)nc2ccccc12`, the growth is 103%.
